The record followed here is PubChem BioAssay.

Test [1] in a line: inhibitors of TNFa-induced NFkB p65 translocation, primary screen, imaging, HUVEC, MLSMR starter and 10KST1 sets (AID 438).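 For inhibition: signal is the nuclear over cytoplasmic p65 intensity ratio per well.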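 Note: compound added about 3h40 before a 20 min TNFalpha stimulation.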 Conditions: HUVEC TNFa-induced p65 nuclear translocation; cell count: measured here: nuclei count (cytotoxicity indicator), at 2.08 µM; inhibition: at 2 µM, stronger effect = higher value, 0% TNFa-plus-vehicle, 100% no-TNFa wells.
A short description of test [2]: inhibitors of mutant huntingtin aggregation, primary screen, imaging, exon1htt(103Q)mCFP cells, high-content imaging (AID 483;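 active = visual image review flags a hit and inhibition of aggregation exceeds 20%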;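 note: compound exposure lasted 3 days before fixation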;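 for nuclei count: percent of the per-plate median nuclei count of sample wells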). Conditions: exon1htt(103Q)mCFP cell line, aggregate imaging, at 2 µM; inhibition of aggregation: stronger effect = higher value; nuclei count: measured here: cell count, toxicity.
Test [3] in a line: inhibitors of E-selectin induction by TNFa, primary screen, imaging, HUVEC, immunofluorescence, MLSMR starter and 10KST1 sets (AID 487;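 active = visually confirmed hit in the image check and inhibition above 20%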;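 for inhibition: signal is fraction of cell area covered by stained E-selectin grains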;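 for nuclei count: 100% = median nuclei count of all wells on the same plate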). To be noted: HUVEC TNFalpha-induced E-selectin immunofluorescence imaging, at 2 µM; inhibition: stronger effect = higher value; nuclei count: measured here: cell number, toxicity.
Test [4] has as its target Voltage-gated potassium channel subunit beta-2 (Rattus norvegicus) (UniProt P62483). The test is described as follows: KvBeta enzyme negative modulators, primary screen, biochemical, NADPH fluorescence (AID 622;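 active = fluorescence slope higher than the sample average by over 3 SD, cut at about -0.22 in these data, passing the limit was not always enough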;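 note: slope of raw intensity against log time taken from 70 to 1610 s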). Conditions: recombinant KvBeta, 4-cyanobenzaldehyde reduction, at 10 µM, stronger effect = higher value.
For test [5] the target is unchanged. Kind of test: KvBeta positive modulators, primary screen, biochemical, NADPH fluorescence (AID 623;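 active = NADPH fluorescence slope more negative than the mean of all samples by about 3 SD, 99.7% confidence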;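 note: fluorescence intensity change per second fitted from 20 to 320 s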). Conditions: Recombinant KvBeta, NADPH fluorescence decrease slope, 10 min; at 10 µM; stronger effect = lower value.
Test [6] deals with Alpha-2C adrenergic receptor (Homo sapiens) (UniProt P18825). The test is described as follows: modulators of alpha2C/GIRK thallium flux, primary screen, cell-based, HEK293 alpha2C/GIRK1/2 (AID 624;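 active = fluorescence slope after compound addition differing from the mean of all screened samples at 99.7% confidence, in either direction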;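 note: slope of fluorescence ratio to pre-addition baseline per second over 15 to 24 s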). Conditions: thallium flux BTC fluorescence, at 10 µM, actives lie on both sides.
A short description of test [7]: inhibitors of Sendai virus-induced IRF3 signaling, primary screen, TLR/RLR signaling modifier project, cell-based, Sendai virus stimulus, luciferase, 10K MLSCN set (AID 602276;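 active = inhibition at or above 50% at 10 µM; inactive = inhibition below 50%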;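 note: firefly luciferase from ISG56 promoter only with Renilla not read in this screen; 0% = Sendai virus plus DMSO and 100% = medium plus DMSO without virus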). Conditions: HEK293 RL24 IRF3 luciferase reporter, at 10 µM, stronger effect = higher value.
Test [8] in a line: inhibitors of poly I:C-induced TLR3 signaling, primary screen, cell-based, poly I:C stimulus, luciferase, 10K MLSCN set (AID 602277;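 active = inhibition of the reporter signal at or above 50%; inactive = inhibition below 50%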). To be noted: HEK293-TLR3 RL24 IRF3 luciferase reporter, at 10 µM, stronger effect = higher value.

The source made the active and inactive calls.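 Rule for the calls, unless noted: active = inhibition above 20% together with a positive visual image hit; inconclusive = visual image hit but inhibition not above 20%; inactive = no visual image hit.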

Alpha-2C adrenergic receptor (Homo sapiens), sequence (P18825 whole entry, looked up): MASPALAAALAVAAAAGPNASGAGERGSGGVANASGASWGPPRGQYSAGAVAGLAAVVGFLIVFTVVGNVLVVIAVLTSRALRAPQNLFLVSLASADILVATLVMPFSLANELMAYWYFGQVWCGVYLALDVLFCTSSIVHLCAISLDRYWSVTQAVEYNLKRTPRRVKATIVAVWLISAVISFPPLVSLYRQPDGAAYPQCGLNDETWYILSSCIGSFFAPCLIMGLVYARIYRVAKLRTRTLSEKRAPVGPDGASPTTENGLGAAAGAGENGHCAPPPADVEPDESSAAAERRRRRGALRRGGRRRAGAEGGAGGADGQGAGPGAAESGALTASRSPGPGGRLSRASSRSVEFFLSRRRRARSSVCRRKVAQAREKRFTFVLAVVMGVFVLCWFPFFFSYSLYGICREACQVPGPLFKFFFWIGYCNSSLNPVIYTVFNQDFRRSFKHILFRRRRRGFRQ
Voltage-gated potassium channel subunit beta-2 (Rattus norvegicus), sequence (P62483 whole entry, looked up): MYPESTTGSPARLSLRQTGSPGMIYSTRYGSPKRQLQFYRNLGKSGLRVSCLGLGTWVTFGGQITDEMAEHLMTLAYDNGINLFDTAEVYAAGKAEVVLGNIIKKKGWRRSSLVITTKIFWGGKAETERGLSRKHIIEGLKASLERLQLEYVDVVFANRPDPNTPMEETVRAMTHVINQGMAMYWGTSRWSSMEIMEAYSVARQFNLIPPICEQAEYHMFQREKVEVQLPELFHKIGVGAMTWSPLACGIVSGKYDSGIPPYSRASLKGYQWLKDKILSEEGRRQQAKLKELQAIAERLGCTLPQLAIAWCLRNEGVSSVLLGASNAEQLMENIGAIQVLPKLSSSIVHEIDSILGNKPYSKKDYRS

In the case of `O=S(=O)(c1cc(Cl)ccc1Br)N1CCOCC1`, the cell count in test [1] is 450. The inhibition was 10.6% (inactive) in test [1], -192% (inactive) in test [3], 6.91% (inactive) in test [7] and 35.8% (inactive) in test [8]. For the same molecule, the inhibition of aggregation in test [2] was -0.6% (inactive). Also, the nuclei count in test [2] was 90.7%; in test [3] it was 133%. Further, the fluorescence slope in test [4] is -0.431 (inactive). The NADPH fluorescence slope in test [5] is -7.3e-05 (inactive). In addition, the slope in test [6] was 0.00323 (inactive).
Consider `O=C(Nc1ccc(-c2noc(-c3cccs3)n2)cc1)c1cccnc1`, for which, in test [1], the cell count turned out to be 595. The inhibition in test [1] is 8.2% (inactive); in test [3], -49.2% (inactive); in test [7], -67.5% (inactive); in test [8], -122% (inactive). The inhibition of aggregation in test [2] was 28% (inactive). Also, the values for the nuclei count in test [2] and in test [3] were 115% and 95.8%, respectively. Besides, the fluorescence slope in test [4] is -0.474 (inactive). In test [5], the NADPH fluorescence slope was 2.2e-05 (inactive). Further, the slope in test [6] was 0.00649 (inactive).
Turning to `CCOC(=O)N1CCC(N2CC34C=CC(O3)C(C(=O)O)C4C2=O)CC1` (stereo not drawn), the cell count in test [1] was found to be 811. For the same molecule, the inhibition in test [1] was 4.4% (inactive); in test [3] it was -9.6% (inactive); in test [7], 4.63% (inactive); in test [8], 12.4% (inactive). The inhibition of aggregation in test [2] is 14.5% (inactive). Further, the nuclei count stood at 106% in test [2] and 114% in test [3]. For the same molecule, the fluorescence slope in test [4] was -0.552 (inactive). For the same molecule, the NADPH fluorescence slope in test [5] is 2.3e-05 (inactive). Besides, in test [6], the slope was 0.00719 (inactive).
As for `CN(C)c1ccc2c(c1)OC(N)=C(C#N)C2c1cccc(F)c1` (stereo not drawn), the cell count in test [1] is 404. Moreover, the inhibition in test [1] is 11.5% (inactive); in test [3], -8.8% (inactive); in test [7] it was 36.6% (inactive); in test [8], 82.9% (active). Further, the inhibition of aggregation in test [2] is -56.1% (inactive). For the same molecule, the nuclei count stood at 3% in test [2] and 103% in test [3]. In addition, the fluorescence slope in test [4] was -0.515 (inactive). The NADPH fluorescence slope in test [5] was 1.1e-05 (inactive). Besides, in test [6], the slope is 0.0134 (active).
For the molecule `CCOC(=O)C(C#N)C(c1cccnc1)c1c(C)[nH][nH]c1=O` (stereo not drawn), in test [1], the cell count worked out at 710. In addition, the inhibition in test [1] is -7.5% (inactive); in test [3], -131% (inactive); in test [7], 6.49% (inactive); in test [8], 9.18% (inactive). The inhibition of aggregation in test [2] is -3.8% (inactive). Besides, the nuclei count in test [2] came to 93%; in test [3] it was 101%. In test [4], the fluorescence slope was -0.325 (inactive). For the same molecule, the NADPH fluorescence slope in test [5] was -3.9e-05 (inactive). Further, in test [6], the slope was 0.0052 (inactive).
With `CC(C)Cn1c(CN(Cc2ccccc2)Cc2ccccc2)nc2c1c(=O)n(C)c(=O)n2C`, the cell count in test [1] came to 567. Besides, the inhibition is -1% (inactive) in test [1], -12.8% (inactive) in test [3], 9.97% (inactive) in test [7] and 12.9% (inactive) in test [8]. Besides, in test [2], the inhibition of aggregation was 1.4% (inactive). For the same molecule, the nuclei count in test [2] came to 124%; in test [3], 117%. The fluorescence slope in test [4] was -0.518 (inactive). Further, the NADPH fluorescence slope in test [5] was -1.8e-05 (inactive). The slope in test [6] is 0.00724 (inactive).
`Cc1cccc2sc(NC(=O)CN(C)S(=O)(=O)c3cccs3)nc12`: the cell count in test [1] turned out to be 601. The inhibition was -25.8% (inactive) in test [1], -1.7% (inactive) in test [3], -1.84% (inactive) in test [7] and -8.61% (inactive) in test [8]. Besides, in test [2], the inhibition of aggregation was -7% (inactive). Besides, the figures for the nuclei count in test [2] and in test [3] were 114% and 103%, respectively. Moreover, the fluorescence slope in test [4] is -0.432 (inactive). In addition, the NADPH fluorescence slope in test [5] was 1e-05 (inactive). The slope in test [6] was 0.00346 (inactive).
Turning to `COc1ccc(-c2nc(CS(=O)CC(=O)NCc3ccccn3)c(C)o2)cc1` (stereo not drawn), in test [1], the cell count turned out to be 518. For the same molecule, the inhibition in test [1] was 1.9% (inactive); in test [3], -25.4% (inactive); in test [7], 44.5% (inactive); in test [8], 9.92% (inactive). In test [2], the inhibition of aggregation was -23.1% (inactive). For the same molecule, the nuclei count was found to be 104% in test [2] and 99.7% in test [3]. Besides, in test [4], the fluorescence slope is -0.527 (inactive). The NADPH fluorescence slope in test [5] was -1.1e-05 (inactive). The slope in test [6] was 0.00839 (inactive).
Regarding `O=C(Nc1ccc(N2CCOCC2)cc1)C1CC1`, the cell count in test [1] stood at 344. Also, the inhibition in test [1] was 3.5% (inactive); in test [3] it was -16.5% (inactive); in test [7] it was 6.17% (inactive); in test [8], -13.8% (inactive). Besides, the inhibition of aggregation in test [2] was 25% (inactive). Further, the nuclei count in test [2] was found to be 83.9%; in test [3], 121%. In addition, the fluorescence slope in test [4] was -0.39 (inactive). Moreover, the NADPH fluorescence slope in test [5] was -2.3e-05 (inactive). The slope in test [6] is 0.00566 (inactive).
Regarding `N#Cc1cnc(SCCc2ccccc2)nc1N`, the cell count in test [1] was 630. Further, the inhibition in test [1] is -13.1% (inactive); in test [3] it was -14.8% (inactive); in test [7], -34% (inactive); in test [8], -61.8% (inactive). For the same molecule, the inhibition of aggregation in test [2] was -5.2% (inactive). Also, the nuclei count in test [2] came to 93.9%; in test [3], 108%. Further, the fluorescence slope in test [4] was -0.291 (inactive). For the same molecule, the NADPH fluorescence slope in test [5] is -5.5e-05 (inactive). Moreover, the slope in test [6] was 0.00492 (inactive).
On to `COc1ccc(-c2cc(O)cc(O)c2)cc1`, for which the cell count in test [1] was 397. Moreover, the inhibition in test [1] is -10.3% (inactive); in test [3] it was -25% (inactive); in test [7] it was -15.5% (inactive); in test [8] it was -88.2% (inactive). Moreover, the inhibition of aggregation in test [2] was -11% (inactive). Moreover, the nuclei count was 103% in test [2] and 98.8% in test [3]. In test [4], the fluorescence slope was -0.49 (inactive). The NADPH fluorescence slope in test [5] is -7.1e-05 (inactive). The slope in test [6] is 0.00555 (inactive).
For `CCC(C)NC(=O)c1ccccc1NC(=O)C(C)N(c1ccccc1)S(C)(=O)=O` (stereo not drawn), in test [1], the cell count worked out at 643. Further, the inhibition in test [1] is 3.1% (inactive); in test [3], -7% (inactive); in test [7] it was 5.01% (inactive); in test [8], 28.8% (inactive). Moreover, in test [2], the inhibition of aggregation was 5% (inactive). The values for the nuclei count in test [2] and in test [3] were 108% and 99.9%, respectively. The fluorescence slope in test [4] was -0.479 (inactive). Besides, the NADPH fluorescence slope in test [5] was 8.2e-06 (inactive). In test [6], the slope is 0.00595 (inactive).
Consider `CN(Cc1ccco1)C(=O)Cn1c(=O)oc2cc(S(=O)(=O)NCc3ccccc3)ccc21`, for which the cell count in test [1] is 924. The inhibition in test [1] is 2.8% (inactive); in test [3], -17.8% (inactive); in test [7] it was 13.5% (inactive); in test [8] it was 10.8% (inactive). Also, the inhibition of aggregation in test [2] was 20.1% (inactive). For the same molecule, the nuclei count worked out at 104% in test [2] and 96.6% in test [3]. In addition, in test [4], the fluorescence slope was -0.55 (inactive). In addition, in test [5], the NADPH fluorescence slope is 2.5e-05 (inactive). Moreover, the slope in test [6] was 0.00749 (inactive).
